Inhibition data for 31 molecules are collected here from ChEMBL document CHEMBL1157539, “Thousands of chemical starting points for antimalarial lead identification” (Nature, 2010).

Common to all, as to format: functional
Assay [1] relates to Plasmodium falciparum. Put plainly: GSK_TCMDC: Inhibition of Plasmodium falciparum 3D7 in whole red blood cells, using parasite LDH activity as an index of growth. Test compounds present at 2uM.
Assay [2] has as its system Plasmodium falciparum. The assay is described as follows: GSK_TCMDC: Inhibition of Plasmodium falciparum Dd2 in whole red blood cells, using parasite LDH activity as an index of growth. Test compounds present at 2uM.
For a further assay, the system named is HepG2. Put plainly: GSK_TCMDC: Percent inhibition of human HepG2 cell line. Test compounds present at 10uM.

By Inhibition is commonly meant the relative decrease from the control value, in per cent. Higher therefore signals a strong effect. Regarding `O=C(Nc1ccc(OC2CCN(Cc3ccccc3)C2)c(Cl)c1)c1cccs1.O=C(O)C(F)(F)F` (stereo not drawn), the Inhibition is 97% with Plasmodium falciparum [1], 96% in the assay on Plasmodium falciparum [2] and 13% in the assay on HepG2.
The matching figures for `CN(C)CCCOc1ccc(CNCC(C)(C)c2nc(-c3ccc(Cl)c(O)c3)c(-c3ccncc3)[nH]2)cc1.Cl`: 100%, 58% and 64%.
For `Cc1cc(N2CCCN(C)CC2)nc(Nc2ccc(Br)cc2)n1`, the Inhibition with Plasmodium falciparum [1] is reported as 94%; in the assay with Plasmodium falciparum [2], 14%; in the assay with HepG2, 8%.
For `Oc1ccccc1CNC1CCCCC1NCc1ccccc1O` (stereo not drawn) the same measures were 96%, 66% and 53%.
`Nc1ccc2[nH]cc(C3CCN(CC4CCN(C(=O)/C=C/c5ccc(Cl)c(Cl)c5)CC4)CC3)c2n1`: the Inhibition is given as 99% with Plasmodium falciparum [1], 97% in the assay on Plasmodium falciparum [2] and 53% with HepG2.
The matching figures for `Cl.Clc1ccc2c(N3CCN(CCN4CCN(c5ccnc6cc(Cl)ccc56)CC4)CC3)ccnc2c1`: 99%, 100% and 10%.
In the case of `O=C(/C=C/c1ccc(Cl)c(Cl)c1)NCCCCCCN1CCCN(C(=O)Nc2ccc(C(F)(F)F)cc2)CC1`, the Inhibition with Plasmodium falciparum [1] was determined as 100%; with Plasmodium falciparum [2] it was 25%; in the assay with HepG2, 47%.
For `Cc1[nH]c2ccccc2c1C(=O)C(C)Sc1nnc(-c2ccccc2Br)[nH]1` (stereo not drawn), the Inhibition in the assay on Plasmodium falciparum [1] came out at 100%; in the assay on Plasmodium falciparum [2], 100%; with HepG2 it was 0%.
For the molecule `Cc1ccc([S+]([O-])Cc2ccc(Cl)cc2)cc1` (stereo not drawn), the Inhibition came out at 98% with Plasmodium falciparum [1], 5% in the assay with Plasmodium falciparum [2] and 8% in the assay with HepG2.
Turning to `CC(C)CCNC(=O)C1Cc2c([nH]c3ccc(Br)cc23)C2(CCN(Cc3ccccc3)CC2)N1` (stereo not drawn), the Inhibition is listed as 96% in the assay with Plasmodium falciparum [1], 68% in the assay with Plasmodium falciparum [2] and 100% in the assay on HepG2.
The matching figures for `CCCc1ccc(NC(=O)c2cccc(CN3CCCN(Cc4cccc(O)c4)CC3)c2)cc1.O=C(O)C(F)(F)F`: 97%, 40% and 15%.
For `Cc1[nH]c(CNCCCNc2cc(=O)c3ccccc3[nH]2)c(Br)c1Br` the same measures were 91%, 47% and 0%.
For `CCCCc1cc(N2CCC(NC(C)=O)C2)nc(Nc2ccc(C)cc2)n1` (stereo not drawn) the same measures were 95%, 1% and 2%.
For `CC(C)(CNCc1cccc(Oc2ccccc2)c1)c1nc(-c2ccnc(N)n2)c(-c2ccc(Cl)c(O)c2)[nH]1.Cl`, the Inhibition in the assay with Plasmodium falciparum [1] is reported as 97%; in the assay with Plasmodium falciparum [2] it was 99%; with HepG2, 28%.
The matching figures for `CS(=O)(=O)c1cccc2sc(N3CCN(C(=O)c4ccc([N+](=O)[O-])o4)CC3)nc12`: 84%, 61% and 0%.
Regarding `O=C(Nc1ccccc1)N(Cc1cccc(-c2cccc(CNCc3ccc4c(c3)OCO4)c2)c1)C1CCN(Cc2ccccc2)CC1.O=C(O)C(F)(F)F`, the Inhibition is 100% with Plasmodium falciparum [1], 84% in the assay on Plasmodium falciparum [2] and 96% with HepG2.
The matching figures for `O=C1C2C(c3ccc(Cl)c(Cl)c3)N3CC(OCc4ccccc4)CC3(C(=O)O)C2C(=O)N1c1ccc(Br)cc1` (stereo not drawn): 100%, 86% and 14%.
Turning to `CCOc1c(Br)cc(C)cc1CNCCCNc1nc2ccccc2[nH]1.Cl`, the Inhibition in the assay with Plasmodium falciparum [1] is on record as 93%; in the assay on Plasmodium falciparum [2], 5%; in the assay with HepG2, 24%.
As for `COc1cc2nc(N3CCC(CNC(=O)c4ccc(-c5ccc(C#N)cc5C)cc4)CC3)nc(N)c2cc1OC`, the Inhibition is reported as 100% with Plasmodium falciparum [1], 99% in the assay with Plasmodium falciparum [2] and 28% in the assay with HepG2.
As to `NC(=S)Cc1ccc2c(c1)OCO2`, the Inhibition came out at 96% in the assay on Plasmodium falciparum [1], 0% in the assay with Plasmodium falciparum [2] and 43% with HepG2.
For `COc1cccc(-c2csc(C(=O)NC3CCCCN(Cc4ccc(C(C)(C)C)cc4)C3)c2)c1.O=C(O)C(F)(F)F` (stereo not drawn) the same measures were 97%, 66% and 9%.
As to `Cc1noc(C)c1-c1cccc(CNCc2cccc(-c3ccc(-c4nc5cccc(C)c5[nH]4)cc3)c2)c1.O=C(O)C(F)(F)F`, the Inhibition is 100% in the assay on Plasmodium falciparum [1], 69% in the assay on Plasmodium falciparum [2] and 24% in the assay on HepG2.
In the case of `CCCCOC(=O)C1=C(C)NC2=C(C(=O)CCC2)C1c1ccc(OC)c(Br)c1` (stereo not drawn), the Inhibition in the assay on Plasmodium falciparum [1] stood at 93%; in the assay on Plasmodium falciparum [2] it was 87%; with HepG2, 5%.
For `Cc1cccc(NC(=O)Nc2ccc(I)c(OCCN(C)C)c2)c1C` the same measures were 96%, 17% and 13%.
Regarding `Cn1ncc2ccc(Nc3nccc(-c4ccc5c(c4)c(N)nn5C)n3)cc21`, the Inhibition is recorded as 99% in the assay on Plasmodium falciparum [1], 96% in the assay with Plasmodium falciparum [2] and 48% in the assay on HepG2.
`CC(C)(C)n1nnnc1C(c1cccnc1)N(Cc1ccccc1)Cc1ccc(Cl)cc1` (stereo not drawn): the Inhibition came to 96% in the assay on Plasmodium falciparum [1], 17% in the assay with Plasmodium falciparum [2] and 0% in the assay with HepG2.
The matching figures for `Nc1ccc2[nH]cc(C3CCN(CC4CCC(NC(=O)/C=C/c5ccccc5Cl)CC4)CC3)c2n1` (stereo not drawn): 100%, 45% and 7%.
In the case of `COc1ccc(OCCCN2CCCCC2)cc1S(=O)(=O)c1ccc(OCc2ccc(C(F)(F)F)cc2)cc1.Cl`, the results for the Inhibition with Plasmodium falciparum [1], in the assay with Plasmodium falciparum [2] and in the assay on HepG2 were 94%, 8% and 52%, respectively.
Consider `CC(=O)N1N=C(c2ccccc2)Sc2c1nc(-c1ccc(Cl)cc1)n2C(C)=O`, for which the results for the Inhibition in the assay on Plasmodium falciparum [1], in the assay with Plasmodium falciparum [2] and in the assay with HepG2 were 94%, 18% and 0%, respectively.
The matching figures for `CCCC(C(=O)OCCNC)(c1ccccc1)c1ccccc1.Cl`: 98%, 96% and 7%.
The matching figures for `CN1CCC(N(Cc2ccc(-c3ccc(C(F)(F)F)cc3)cc2)C(=O)Cn2cc(Cc3cnn(C)c3)c(=O)nc2SCc2cccc(F)c2F)CC1.O=C(O)C(O)C(O)C(=O)O`: 88%, 91% and 68%.
